The entries come from a sample that favours hits as a whole.
Sm TGR inh: inhibitors of Schistosoma mansoni thioredoxin glutathione reductase | purified TGR, DTNB reduction, TNB absorbance 405 nm | Potency, µM (series often up to 114 µM), hits mostly inhibitors | 360,000 tested, 3% active | AID 485364; also: nearly all actives have a fitted effect of over 60% in size
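Kinetic colorimetric format: TGR-catalysed, NADPH-driven DTNB reduction monitored via TNB absorbance. Enzyme dispensed at 20 nM; compound exposure 15 min at room temperature before reaction start.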
LmPK inh: inhibitors of Leishmania mexicana pyruvate kinase | Q27686 | purified LmPK, Kinase-Glo ATP luminescence, 1 h | Potency, µM (doses to about 57.5 µM), actives largely listed as inhibitors | 290,000 tested, 0.37% active
Target sequence (Q27686 whole entry, looked up): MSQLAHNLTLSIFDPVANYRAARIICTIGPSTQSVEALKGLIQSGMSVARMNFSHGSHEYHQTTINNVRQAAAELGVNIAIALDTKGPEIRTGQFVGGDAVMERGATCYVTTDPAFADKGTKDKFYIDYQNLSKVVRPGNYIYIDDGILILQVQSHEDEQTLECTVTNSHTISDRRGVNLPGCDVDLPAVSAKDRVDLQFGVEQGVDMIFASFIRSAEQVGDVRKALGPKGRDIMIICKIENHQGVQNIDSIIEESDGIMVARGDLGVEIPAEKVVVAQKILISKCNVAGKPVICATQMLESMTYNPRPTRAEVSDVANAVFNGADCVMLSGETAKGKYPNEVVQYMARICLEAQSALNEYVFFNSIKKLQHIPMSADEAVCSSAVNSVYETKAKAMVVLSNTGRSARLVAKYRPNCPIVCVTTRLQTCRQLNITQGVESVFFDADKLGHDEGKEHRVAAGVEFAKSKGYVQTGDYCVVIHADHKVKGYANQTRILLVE
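Purified LmPK (0.1 nM) converted ADP (0.1 mM) to ATP with PEP (0.5 mM) in imidazole buffer pH 7.2 with KCl and MgCl2, 1 h at room temperature. ATP was read by Kinase-Glo luminescence; data normalized to uninhibited and no-enzyme controls.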
Giardia FBPA inh: blocks Giardia fructose-bisphosphate aldolase activity; A8B2U2; 290,000 tested, 0.71% active; purified Giardia FBPA; Potency, µM (doses to about 59.6 µM), most hits filed as inhibitors; also: nearly all actives have a fitted effect of over 55% in size
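40 nM FBPA preincubated 10 min at RT with compound (up to 57.5 uM final), then substrate plus GAPDH/TPI/NAD/arsenate coupling and diaphorase/resazurin added. Fluorescence read after 20 min at RT, 525/598 nm.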
TbPYK inhibitor: inhibitors of Trypanosoma brucei pyruvate kinase | 410,000 tested, 0.12% active | Q57TT1 | AID 624173 | Potency, µM (titrated, usually from 76.8 µM), actives largely listed as inhibitors | TbPYK enzyme, Kinase-Glo Plus ATP luminescence, 45 min; also: nearly all actives have a fitted effect of over 50% in size
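Readout: single end-point luminescence (Kinase-Glo Plus, 10 min). Reaction conditions were TbPYK/substrate plus 130 uM ADP, 45 min at RT, pH 7.2 TEA buffer. No-enzyme wells served as controls, and data were normalized before concentration-response fitting.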
CHX counter: counter-screen hit for Shiga toxin inhibitors, cycloheximide; AID 2314; cell reporter, cycloheximide protein synthesis inhibition counterscreen; max response, %; 300,000 tested, 12% active; in the data active = max response mostly above about 13%, no sharp cut-off; inactive = mostly below about 14%; also: read at 38.3 µM for the half of the compounds with a filed dose
Shiga toxin inh: blocks Shiga toxin action in Vero cells. 290,000 tested, 9.2% active. inhibition, % at 38.7 µM. Vero cells, Shiga toxin protein synthesis inhibition reporter. AID 2315; in the data active = inhibition mostly above about 28%, no sharp cut-off; inactive = mostly below about 43%
Hits are given with their value; 0 = inactive; ? = inconclusive; - = no result given; + = active, no number; [ ] = dose if it differs, or a comment. Unless noted, calls follow the shape of the dose curve; as a rule, active = well fitted curve in the direction sought with a large enough effect; inconclusive = small, poorly fitted or top-dose-only effect, or another doubt; inactive = no such curve, though single readings can be large; an effect the other way counts as inactive or inconclusive.

SMILES | Sm TGR inh | LmPK inh | Giardia FBPA inh | TbPYK inhibitor | CHX counter | Shiga toxin inh
Cc1ccccc1C(=O)NNc1ncnc2c1cnn2-c1cccc(Cl)c1 | 0 | - | - | 0 | - | -
CN(C)/C=C/C(=O)c1ccc2noc(-c3cccc(F)c3)c2c1 | 0 | 0 | 0 | 0 | 0 | 0
O=C(Nc1ccc(Cl)cc1Cl)c1cc(S(=O)(=O)NCc2ccc3c(c2)OCO3)ccc1F | 0 | - | - | 0 | - | -
COc1ccccc1/C=C1\Cc2ccccc2C1=O | 0 | 0 | 0 | 0 | 32 | 51
Cc1ccc(C(=O)NCC2CCCO2)cc1[N+](=O)[O-] (stereo not drawn) | 0 | 0 | 0 | 0 | 0 | 0
CC[C@H](C)[C@H](NC(=O)[C@H](Cc1ccc(O)cc1)NC(=O)[C@@H](NC(=O)[C@H](CCCN=C(N)N)NC(=O)[C@@H](N)CC(=O)O)C(C)C)C(=O)N[C@@H](Cc1cnc[nH]1)C(=O)N1CCC[C@H]1C(=O)N[C@@H](Cc1ccccc1)C(=O)N[C@@H](Cc1cnc[nH]1)C(=O)N[C@@H](CC(C)C)C(=O)O | - | - | 0 | - | 0 | 0
COc1ccc(OCCOc2ccc(C)nc2[N+](=O)[O-])cc1 | 0 | 0 | 0 | 0 | 49 | 93
Cc1ccc(NCc2ccccc2)cc1 | 0 | 0 | 0 | 0 | 49 | 94
CCOC(=O)c1cc2c(cn1)[nH]c1ccccc12 | 0 | 0 | 0 | 0 | 27 | 59
CCSc1nnc(NC(=O)CCNC(=O)c2ccccc2Cl)s1 | - | - | - | 0 | - | -
O=c1oc2cc(OCc3c(F)cccc3Cl)ccc2cc1-c1ccccn1 | 0 | 0 | 0 | 0 | 0 | 0
O=C(O)c1cccc(N2C(=O)c3ccc(Oc4ccc(Cl)cc4)cc3C2=O)c1 | 0 | 0 | 0 | 0 | 19.6 | 0
COc1ccc([C@@H]2CC(=O)c3c(O)cc(O)cc3O2)cc1O | 0 | - | 0 | 0 | - | -
CCCCNC(=O)N(O)C1N(/N=C/c2ccco2)C(=S)SC1(C)C (stereo not drawn) | 28µM | - | - | 0 | - | -
Cc1csc(SCC(=O)Nc2ccc(C)c(F)c2)n1 | 0 | - | - | 0 | - | -
CNC(C)C#Cc1ccc2oc3cccc(OC)c3c(=O)c2c1 (stereo not drawn) | ? | 0 | 0 | 0 | 35.6 | 45.1
Nc1[nH]n(-c2ccccc2)c(=O)c1N=Nc1ccc2c(c1)OCO2 | 0 | 0 | 0 | 0 | 36 | 121
Cc1ccc(CN2CCN(C3CCN(S(=O)(=O)N(C)C)CC3)C(=O)C2=O)cc1 | 0 | - | - | 0 | - | -
O=C(O)c1cc(-c2c[nH]c3ccccc23)nc2cc3ccccc3cc12 | 0 | 0 | 0 | - | 36 | 67
CCOC(=O)Nc1sc2c(c1C(=O)OCC)CCC2 | 0 | 0 | 0 | 0 | 0 | 0
COc1cccc(NC(=O)N2CCC(n3c(C)nc4cccnc43)CC2)c1 | 0 | - | - | 0 | - | -
C=CCNc1ncnc2c1[nH]c1ccc(C)cc12 | 0 | 0 | 0 | 0 | 43.5 | 79.4
Cc1cccc(COc2ccc(/C=N/NC(=O)c3nnn(-c4nonc4N)c3COc3ccc(F)cc3)cc2)c1 | 0 | 0 | 0 | 0 | 16 | 0
COC(=O)/C=C\CCc1coc(/C=C\CNC(=O)OC)n1 | - | - | 0[12.9 µM] | - | - | -
O=C(NC1=NC2CCCCC2N1)c1ccccc1 (stereo not drawn) | 0 | 0 | 0 | 0 | 34 | 97
SMILES | Sm TGR inh | LmPK inh | Giardia FBPA inh | TbPYK inhibitor | CHX counter | Shiga toxin inh
COC(C(=O)Nc1ccnn1C1CCN(Cc2ccc(C)s2)CC1)c1ccccc1 (stereo not drawn) | 0 | 0 | 0 | 0 | 0 | 0
COc1cccc(CN(C)C(=O)Cc2c[nH]c3ccccc23)c1 | 0 | 0 | - | 0 | 20 | 0
COc1ccc(OC)c(C2CC(=O)N(c3cccc(C)c3)C3=C2C(=O)OC3)c1 (stereo not drawn) | 0 | - | - | 0 | - | -
O=C(Nc1cccc(Cl)c1)NC1CCCCC1 | 0 | 0 | 0 | 0 | 38 | 91
O=C(Cn1nnc2ccccc21)OCC(=O)c1ccc(F)cc1 | 0 | 0 | 0 | 0 | 9.4 | 0
Cc1cccc(C(=O)N2CCc3cc(CNC(=O)c4ccnn4C)ccc32)c1 | 0 | - | - | 0 | - | -
COC(=O)C(CCCCNC(=O)OCc1ccccc1)NC(=O)CN (stereo not drawn) | 79µM | 0 | 0 | 0 | 0 | 0
O=C(NC(O)C(=O)c1ccccc1)c1ccccn1 (stereo not drawn) | 0 | 0 | 0 | 0 | 26 | 38
COc1ccc2c(CNC3CCC(C)CC3)c(C(=O)O)n(Cc3ccc(F)cc3)c2c1 (stereo not drawn) | 0 | - | - | 0 | - | -
CCOc1ccc(C(=O)OC(C)CN2CCN(C)CC2)cc1 (stereo not drawn) | 0 | 0 | 0 | 0 | 0 | 0
O=c1c2cc3c(cc2n(Cc2ccccc2)c(=O)n1Cc1nc(-c2ccccc2)no1)OCO3 | 0 | - | - | 0 | - | -
